# Test results taken from PMC8769072, “Proteome‐scale mapping of binding sites in the unstructured regions of the human proteome” (Molecular Systems Biology, 2022).
# Sequence of YAP1 169-207, P46937 (P46937 169-207): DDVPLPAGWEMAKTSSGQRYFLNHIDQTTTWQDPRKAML
# Sequence of NEDD4 890-928, P46934 (P46934 890-928): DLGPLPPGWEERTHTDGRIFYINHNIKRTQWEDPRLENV
binder,measurement,setting,value
"PHSHDWVWLGNEVELL [TMEM132B, Q14DG7]",selected by phage display,"MAP1LC3B 2-119, Q9GZQ8",confidence 2 (active)
"SPPDYLQTVSHPEVYR [SH3D21, A4FU49]",selected by phage display,"NEDD4 890-928, P46934",confidence 3 (active)
"KPIKENIEESYVHLDI [FRYL, O94915]",selected by phage display,"MAP1LC3B 2-119, Q9GZQ8",confidence 3 (active)
"EPWAQLEASDIHTAAA [WDR90, Q96KV7]",selected by phage display,"MAP1LC3A 2-121, Q9H492",confidence 3 (active)
same,selected by phage display,"MAP1LC3B 2-119, Q9GZQ8",confidence 4 (active)
"ASERPPTYAELVPRVP [SH2D3A, Q9BRG2]",selected by phage display,"NEDD4 890-928, P46934",confidence 3 (active)
"QSNADALPPDYSVVRG [LYPD5, Q6UWN5]",selected by phage display,"NEDD4 890-928, P46934",confidence 2 (active)
"EDGYTQLHFDSQSNTR [CLEC7A, Q9BXN2]",selected by phage display,"MAP1LC3B 2-119, Q9GZQ8",confidence 2 (active)
"DQRLPPYPYSSPSLVL [CRTC2, Q53ET0]",selected by phage display,"NEDD4 890-928, P46934",confidence 4 (active)
same,selected by phage display,"YAP1 169-207, P46937",confidence 3 (active)
"SLEPPSPFELLEPPTS [MAP1S, Q66K74]",selected by phage display,"MAP1LC3A 2-121, Q9H492",confidence 3 (active)
"LAGGPAVGGLPPYATF [OTUD7B, Q6GQQ9]",selected by phage display,"NEDD4 890-928, P46934",confidence 2 (active)
"DKNDYLPLYSSSTKVK [ZNF148, Q9UQR1]",selected by phage display,"NEDD4 890-928, P46934",confidence 2 (active)
"VPAFEVLEISPQEVSS [MS4A2, Q01362]",selected by phage display,"MAP1LC3A 2-121, Q9H492",confidence 2 (active)
"WTDLASIFGSNKDLMG [NLRP2, Q9NX02]",selected by phage display,"MAP1LC3A 2-121, Q9H492",confidence 3 (active)
"MAMSNGNNDFVVLSNS [DISP1, Q96F81]",selected by phage display,"MAP1LC3B 2-119, Q9GZQ8",confidence 2 (active)
"SEGTDNGDLPSYVSAF [RINT1, Q6NUQ1]",selected by phage display,"NEDD4 890-928, P46934",confidence 2 (active)
"ASDPPPPYSDFHPNNQ [ABRAXAS2, Q15018]",selected by phage display,"NEDD4 890-928, P46934",confidence 3 (active)
"RLSISLPSYESLTGLD [TMEM51, Q9NW97]",selected by phage display,"NEDD4 890-928, P46934",confidence 2 (active)
"PPAPLAHSDDYVHISL [TSC1, Q92574]",selected by phage display,"MAP1LC3B 2-119, Q9GZQ8",confidence 2 (active)
"GNSGFQLLDLVHEEGE [SLC7A6OS, Q96CW6]",selected by phage display,"MAP1LC3A 2-121, Q9H492",confidence 2 (active)
"YLSEGFGYGMPPLYPQ [NFATC4, Q14934]",selected by phage display,"NEDD4 890-928, P46934",confidence 2 (active)
"LPSYPVAPTSRASPSP [CCDC87, Q9NVE4]",selected by phage display,"NEDD4 890-928, P46934",confidence 3 (active)
"MARRYDELPHYPGIVD [MEIS3, Q99687]",selected by phage display,"NEDD4 890-928, P46934",confidence 3 (active)
"LEAEVDFTVIGDYHGS [EPB41L1, Q9H4G0]",selected by phage display,"MAP1LC3A 2-121, Q9H492",confidence 2 (active)
"TSSSLAYPPPPSYPSP [EGR2, P11161]",selected by phage display,"NEDD4 890-928, P46934",confidence 3 (active)
"DLPAYTSPTNFPAVLS [ABCA2, Q9BZC7]",selected by phage display,"NEDD4 890-928, P46934",confidence 3 (active)
"NLPVGYPPQYPPTAFQ [PLSCR1, O15162]",selected by phage display,"NEDD4 890-928, P46934",confidence 2 (active)
"GSPPSYSEALLDQRPA [LDLRAD3, Q86YD5]",selected by phage display,"NEDD4 890-928, P46934",confidence 3 (active)
"HVRDAIRSYTEDWAIV [DOCK7, Q96N67]",selected by phage display,"MAP1LC3B 2-119, Q9GZQ8",confidence 2 (active)
"DAGLGFVDLTDLTDHQ [PEG3, Q9GZU2]",selected by phage display,"MAP1LC3A 2-121, Q9H492",confidence 3 (active)
"ADLPPPYSPTPQGPAQ [CYYR1, Q96J86]",selected by phage display,"NEDD4 890-928, P46934",confidence 2 (active)
same,selected by phage display,"YAP1 169-207, P46937",confidence 3 (active)
"ALPEPPPPYEFSASSA [N4BP3, O15049]",selected by phage display,"NEDD4 890-928, P46934",confidence 3 (active)
"FLPPYPPQEANRSITS [VPS37A, Q8NEZ2]",selected by phage display,"NEDD4 890-928, P46934",confidence 3 (active)
"AVQVPESFEHLPPLPE [ATF7IP2, Q5U623]",selected by phage display,"MAP1LC3A 2-121, Q9H492",confidence 4 (active)
"DSWEIIEGLKIGQTNV [OSBPL6, Q9BZF3]",selected by phage display,"MAP1LC3B 2-119, Q9GZQ8",confidence 3 (active)
"WEVVTSAIPRGAWHGA [ZNF419, Q96HQ0]",selected by phage display,"MAP1LC3A 2-121, Q9H492",confidence 2 (active)
"EYEIIETIGNGAYGVV [MAPK7, Q13164]",selected by phage display,"MAP1LC3B 2-119, Q9GZQ8",confidence 2 (active)
"DLNSQDRVDHEEWEMV [STBD1, O95210]",selected by phage display,"MAP1LC3A 2-121, Q9H492",confidence 4 (active)
"LANVIAPPPPPYTPNP [PROSER1, Q86XN7]",selected by phage display,"NEDD4 890-928, P46934",confidence 2 (active)
"HLGEWGHLDPAEENLK [ZSCAN18, Q8TBC5]",selected by phage display,"MAP1LC3A 2-121, Q9H492",confidence 2 (active)
"TAPPPYSPSPNPYQTA [FAM168A, Q92567]",selected by phage display,"NEDD4 890-928, P46934",confidence 3 (active)
"QAVTHDNEWEMLSPQP [PRUNE2, Q8WUY3]",selected by phage display,"MAP1LC3B 2-119, Q9GZQ8",confidence 4 (active)
EPGWVVLDQPDAAAHL,selected by phage display,"MAP1LC3B 2-119, Q9GZQ8",confidence 4 (active)
"ASPQGEWTILELETQH [KIAA1107, Q9UPP5]",selected by phage display,"MAP1LC3A 2-121, Q9H492",confidence 3 (active)
"QEEWALLDPSQKNLYR [ZNF878, C9JN71]",selected by phage display,"MAP1LC3B 2-119, Q9GZQ8",confidence 2 (active)
"LNVSSREEAFTDLSLA [USP35, Q9P2H5]",selected by phage display,"MAP1LC3A 2-121, Q9H492",confidence 3 (active)
"PPPQYIHPNSINVDGN [PRDM4, Q9UKN5]",selected by phage display,"NEDD4 890-928, P46934",confidence 2 (active)
"HDEAWMVLKQVHDTNM [SV2A, Q7L0J3]",selected by phage display,"MAP1LC3B 2-119, Q9GZQ8",confidence 3 (active)
"ALPPYSNAGDLYSEPV [EGR3, Q06889]",selected by phage display,"NEDD4 890-928, P46934",confidence 2 (active)
"AEESFTTLNVDIRNHQ [USP9X, Q93008]",selected by phage display,"MAP1LC3A 2-121, Q9H492",confidence 2 (active)
"NSTPPPYERTRLSPPR [RBM14, Q96PK6]",selected by phage display,"NEDD4 890-928, P46934",confidence 3 (active)
"AGHQLGLEADGHWGLL [ZNF469, Q96JG9]",selected by phage display,"MAP1LC3B 2-119, Q9GZQ8",confidence 3 (active)
"VPFTELVVQSITPHQS [BMP2K, Q9NSY1]",selected by phage display,"MAP1LC3A 2-121, Q9H492",confidence 3 (active)
"TSPIADFPAPPPYSAV [SYNPO2, Q9UMS6]",selected by phage display,"NEDD4 890-928, P46934",confidence 4 (active)
"DSWGIIAEPRQSAFSN [IRS4, O14654]",selected by phage display,"MAP1LC3A 2-121, Q9H492",confidence 4 (active)
"ATTHYHTYLPPPYPGS [RUNX2, Q13950]",selected by phage display,"NEDD4 890-928, P46934",confidence 2 (active)
"TAPPTYTETLSTAPLA [SYNPO, Q8N3V7]",selected by phage display,"NEDD4 890-928, P46934",confidence 3 (active)
"LPEGFQLLQIDAEGEA [TRMT10B, Q6PF06]",selected by phage display,"MAP1LC3A 2-121, Q9H492",confidence 2 (active)
"DIGGFTLLDGKLVLLG [RASAL3, Q86YV0]",selected by phage display,"MAP1LC3B 2-119, Q9GZQ8",confidence 4 (active)
"APELWTELTGLAASSE [KIFC2, Q96AC6]",selected by phage display,"MAP1LC3A 2-121, Q9H492",confidence 3 (active)
"EDSLPPYKLKLDLTKL [TMEM59L, Q9UK28]",selected by phage display,"NEDD4 890-928, P46934",confidence 2 (active)
same,selected by phage display,"YAP1 169-207, P46937",confidence 4 (active)
VDNRESSENWEIIRED,selected by phage display,"MAP1LC3B 2-119, Q9GZQ8",confidence 2 (active)
